USP1-UAF1 inh = Inhibitors of USP1/UAF1: Primary Screen; Potency, µM (highest dose often 57.1 µM), hits mostly inhibitors; recombinant USP1/UAF1, Ub-Rhodamine cleavage fluorescence; 0.23% of 390,000 active; Ubiquitin carboxyl-terminal hydrolase 1 (Homo sapiens), O94782; note: nearly all actives have a fitted effect of over 60% in size
Target sequence (O94782 whole entry, looked up): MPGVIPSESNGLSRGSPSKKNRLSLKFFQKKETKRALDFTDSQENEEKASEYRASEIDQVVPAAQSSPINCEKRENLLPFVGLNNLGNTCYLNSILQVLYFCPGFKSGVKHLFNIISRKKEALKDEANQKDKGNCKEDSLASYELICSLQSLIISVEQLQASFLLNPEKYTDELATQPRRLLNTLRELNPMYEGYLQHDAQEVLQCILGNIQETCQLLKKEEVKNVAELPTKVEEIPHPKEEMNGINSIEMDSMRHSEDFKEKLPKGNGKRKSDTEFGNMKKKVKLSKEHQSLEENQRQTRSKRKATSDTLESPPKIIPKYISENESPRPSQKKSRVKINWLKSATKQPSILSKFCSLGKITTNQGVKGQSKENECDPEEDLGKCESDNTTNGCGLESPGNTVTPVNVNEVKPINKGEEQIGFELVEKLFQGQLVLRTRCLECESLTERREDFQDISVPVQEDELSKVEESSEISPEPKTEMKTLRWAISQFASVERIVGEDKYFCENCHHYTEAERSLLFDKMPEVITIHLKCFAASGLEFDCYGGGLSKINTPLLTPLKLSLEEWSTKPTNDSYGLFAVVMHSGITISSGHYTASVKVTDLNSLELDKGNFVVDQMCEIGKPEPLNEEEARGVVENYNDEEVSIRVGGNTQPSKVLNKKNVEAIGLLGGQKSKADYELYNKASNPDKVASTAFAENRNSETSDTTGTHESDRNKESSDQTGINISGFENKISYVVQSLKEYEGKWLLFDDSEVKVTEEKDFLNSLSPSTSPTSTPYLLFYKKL
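In this screen, compounds sit with the deubiquitinase complex (1nM) for 15 min at room temperature before Ub-Rho is added at 150nM final. Fluorescence rise is then followed for 6 reads every 60 seconds.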
EPAC1 antag = qHTS for Antagonist of cAMP-regulated guanine nucleotide exchange factor 3 (EPAC1): primary screen | Rap guanine nucleotide exchange factor 3 (Homo sapiens), O95398 | EPAC1 GEF assay, Rap1b-BODIPY-GDP exchange fluorescence | Potency, µM (doses to about 115 µM), usual class: inhibitors | 0.14% of 360,000 active | AID 720709, 2013; note: nearly all actives have a fitted effect of over 50% in size
BRCA1 expr act = qHTS Assay to Identify Small Molecule Activators of BRCA1 Expression; MCF7-BRCA1-FFLuc reporter, luminescence, 48 h; response scale: scaled: vehicle 0%, 10 µM genistein 100%; Potency, µM (doses to about 46.1 µM), usual class: activators; 1.1% of 380,000 active; note: nearly all actives have a fitted effect of over 80% in size
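Compounds are tested at multiple concentrations on MCF7 BRCA1-luciferase reporter cells seeded at 2000 per well; after 48 h, a single luminescence end-point is taken and curves fitted to the normalized data.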
EPAC2 agonist = qHTS for Agonist of cAMP-regulated guanine nucleotide exchange factor 4 (EPAC2): primary screen; EPAC2 activation, biochemical qHTS; response scale: 100% = 6.5 mM cAMP response; Potency, µM (titrated, usually from 154 µM), usual class: activators; 0.079% of 360,000 active; note: nearly all actives have a fitted effect of over 50% in size
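Compounds were added across a concentration range to EPAC2 (100 nM), RAP1B-BODIPY-GDP (250 nM) and GDP (50 uM). After 5 min at room temperature, fluorescence was recorded at 5-min intervals for 30 min.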
EPAC1 agonist = qHTS for Agonist of cAMP-regulated guanine nucleotide exchange factor 3 (EPAC1): primary screen | EPAC1 agonist qHTS, biochemical assay; response scale: 100% = response to 6.5 mM cAMP | 0.073% of 360,000 active | Rap guanine nucleotide exchange factor 3 (Homo sapiens), O95398 | Potency, µM (doses to about 154 µM), hits mostly activators | AID 720707, 2013; note: nearly all actives have a fitted effect of over 60% in size
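Nucleotide exchange by EPAC1 (100 nM) on Rap1B–BODIPY-GDP (250 nM) in the presence of 50 uM GDP is tracked fluorescently at 480/540 nm over 30 min. Signals are normalized to a 6.5 mM cAMP control.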
EPAC2 antagonist = qHTS for Antagonist of cAMP-regulated guanine nucleotide exchange factor 2 (EPAC2): primary screen | Rap guanine nucleotide exchange factor 4 (Homo sapiens), Q8WZA2 | EPAC2 GEF exchange of Rap1B-BODIPY-GDP, fluorescence | Potency, µM (top dose mostly 114 µM), actives largely listed as inhibitors | 0.18% of 360,000 active; note: nearly all actives have a fitted effect of over 45% in size
Each line names hits and unclear results; the compound was inactive in the other large screens. In the library only some 1.4% were active in any assay of this set; here they are far more common. Calls come from the whole dose curve; as a rule, active = well fitted curve in the direction sought with a large enough effect; inconclusive = small, poorly fitted or top-dose-only effect, or another doubt; inactive = no such curve, though single readings can be large; an effect the other way counts as inactive or inconclusive.

Cc1cc(C)c(NC(=O)COC(=O)c2cccc3c2C(=O)c2ccccc2C3=O)c(C)c1	none
NC(=O)c1ccc(-n2nnnc2SCC(=O)Nc2ccccc2F)cc1	none
Cc1cc(C)c(Nc2cc(S(=O)(=O)O)c(N)c3c2C(=O)c2ccccc2C3=O)c(C)c1	USP1-UAF1 inh inconclusive, EPAC1 antag 50µM, EPAC2 antagonist inconclusive
N/C(=N\OC(=O)c1ccc(Br)cc1)c1ccncc1	BRCA1 expr act 3.98µM
Clc1ccc(C2=NNC(=NCC3CCCO3)SC2)cc1 (stereo not given)	BRCA1 expr act 2.51µM
Cc1ccc(S(=O)(=O)Nc2ccc3cc([N+](=O)[O-])ccc3c2[N+](=O)[O-])cc1	EPAC1 antag 79µM, EPAC2 antagonist 50µM
Cc1ccc(OCCCC(=O)Nc2nc3ccccc3[nH]2)cc1	none
CCCCN(CCCC)c1ncnc2nc[nH]c12	none
COc1ccccc1-c1nnc(NC(=O)C(C)Sc2nncn2C)s1 (stereo not given)	none
CC(=O)N(c1ccc(Cl)cc1)C1SC(=O)N(c2ccccc2)C1=O (stereo not given)	none (no result: USP1-UAF1 inh, EPAC1 antag, EPAC2 agonist, EPAC1 agonist, EPAC2 antagonist)
CCOc1ccc(NC2=CC(=O)C(=O)c3ccccc32)cc1	USP1-UAF1 inh 25µM
Cc1ccccc1C(=O)/C(C#N)=N/Nc1c(C)n(C)n(-c2ccccc2)c1=O	EPAC2 antagonist 79µM
CCc1nc(SCc2ccc(Br)cc2)n[nH]1	BRCA1 expr act 10µM
O=[N+]([O-])c1ccccc1/C=C\C=N\N1CCN(c2ccccc2)CC1	none
O=S(=O)(NCc1ccccc1)c1ccc(Cl)cc1	none
O=S(=O)(c1ccccc1)N1CCN(c2nc3ccccc3s2)CC1	none
O=C(Nc1ccc2c(c1)COC2=O)c1ccc(Cl)c(Cl)c1	BRCA1 expr act 14µM
Brc1ccc(NC2=Nc3ccccc3CC2)cc1	BRCA1 expr act 8.9µM
CCOc1ccc(NC(=O)CCc2c(C)nn(-c3ccc(N4CCCCC4)nn3)c2C)cc1	BRCA1 expr act 11µM
Cc1cnc(C(=O)Nc2ccc3c(c2)CCC3)cn1	BRCA1 expr act inconclusive
CC(=O)C[n+]1cccc2cc(Cl)ccc21	none (no result: USP1-UAF1 inh, EPAC1 antag, EPAC2 agonist, EPAC1 agonist, EPAC2 antagonist)
N#CCC(=O)Nc1ccc(C(=O)OCC(=O)NC2CCCCCC2)cc1	none
O=C(Nc1cccc(Cl)c1)N1CCc2ccccc2C1	BRCA1 expr act inconclusive
C=CC[C@@H](CC(=O)N[C@@H](CO)Cc1ccccc1)C(=O)NC[C@@H](OC(=O)[C@@H](CC=C)CC(=O)OC(C)(C)C)c1ccccc1	none
Nc1ncnc2c1nc(Br)n2[C@@H]1O[C@@H]2COP(=O)(O)O[C@H]2[C@H]1O	EPAC1 antag 1.3µM, EPAC2 agonist inconclusive, EPAC1 agonist 11µM, EPAC2 antagonist 2.5µM
CC(N=c1ccccn1C(=O)Nc1ccc(Cl)cc1)c1ccco1 (stereo not given)	BRCA1 expr act 10µM
COc1cc2c(NC3CCN(C)CC3)nc(N3CCCN(C)CC3)nc2cc1OCc1ccccc1	none (no result: USP1-UAF1 inh, EPAC1 antag, EPAC2 agonist, EPAC1 agonist, EPAC2 antagonist)
Cc1nnc(NCc2ccco2)s1	none
CN(C)c1ccc(C(CNC(=O)c2cccs2)N(C)C)cc1 (stereo not given)	EPAC1 antag inconclusive, BRCA1 expr act 13µM
Cc1ccccc1-c1nc(Cc2ccccc2)no1	BRCA1 expr act 10µM
Clc1ccccc1OCCN1CCCCC1	none
O=C(CSc1n[nH]c(-c2ccccc2O)n1)NC1CCCCC1	none
O=C(O)c1ccc2c(c1)C(=O)N(CCc1c[nH]c3ccccc13)C2=O	BRCA1 expr act 7.9µM
Cc1cc(C)nc(NC(=O)/C=C/c2ccccc2Cl)c1	BRCA1 expr act 3.2µM
Cc1cc(C(=O)CSc2nnc(N)s2)c(C)n1C1CC1	BRCA1 expr act 7.9µM
COc1ccccc1CCNS(=O)(=O)CCNC(=O)c1ccc2c(c1)OCO2	none
Cc1ccc(-n2nnnc2SCC(=O)NC(=O)Nc2ccc3c(c2)OCCO3)cc1	BRCA1 expr act inconclusive
CC(=O)N1CCCN(C(=O)c2ccc3nc(Cc4ccccc4F)oc3c2)CC1	none
Cc1ccc(CSc2ncc(Cl)c(C(=O)Nc3nnc(C)s3)n2)cc1	none (no result: EPAC1 antag, BRCA1 expr act, EPAC2 agonist, EPAC1 agonist, EPAC2 antagonist)
CS(=O)(=O)N1CCN(c2nc3ccccc3s2)CC1	BRCA1 expr act 12.6µM
O=C(O)c1ccc2c(c1)C(=O)N(CCc1ccccc1)C2=O	none
Cc1cc(C)n(CC(O)COc2ccccc2C)n1 (stereo not given)	none
O=S(=O)(Nc1cc2nc3ccccc3nc2n1Cc1ccccc1)c1ccc(Cl)cc1	USP1-UAF1 inh 25µM, EPAC1 antag inconclusive, EPAC2 antagonist inconclusive
Clc1ccccc1/C=C/c1nc(-c2cccnc2)no1	BRCA1 expr act inconclusive
COc1cccc(CN(C)C(=O)CSCC(=O)Nc2ccc(C)cc2)c1OC	none
CCOc1ccc(CNC(=O)C2CCN(c3nn4c(=O)cc(C)nc4s3)CC2)cc1	none
Cc1ccnc(NC(=O)c2ccc(OCc3c(C)noc3C)cc2)c1	BRCA1 expr act inconclusive
Cc1cc(C(=O)CSc2ccc(Cl)cc2)cc(C)c1OC(=S)N(C)C	BRCA1 expr act 5µM
N#CCCN1CCN(C(=S)c2ccc(-c3ccc(Cl)c(Cl)c3)o2)CC1	none
C/C(=N\NC(=O)c1cc(O)ccc1O)c1cccc(NC(=O)c2cccc(Cl)c2)c1	EPAC1 antag inconclusive
Cc1ccc(NC(=O)c2ccc(OC(=S)N3CCOCC3)cc2)cc1	none
CCCCc1cc(=O)oc2c(CN(C)C)c(O)ccc12	none
Cc1cc2nc(-c3ccc(Br)cc3)cc(C(F)(F)F)n2n1	none (no result: EPAC1 antag, BRCA1 expr act, EPAC2 agonist, EPAC1 agonist, EPAC2 antagonist)
Cc1cccc(NC(=O)Nc2cc(C)cc(C)n2)c1	BRCA1 expr act 3.55µM
CC(=O)N1CCN(C(=O)c2ccc(Cl)c(S(=O)(=O)N3CCCCCC3)c2)CC1	none
Cc1ccc(C(=O)CSc2nnc(N)s2)c(C)c1	BRCA1 expr act 4.5µM
COc1ccc(NC(=O)/C=C/c2ccccc2)cn1	BRCA1 expr act 8.91µM
Cn1c(=O)n(CCOc2ccccc2Cl)c2ccccc21	BRCA1 expr act 5µM
CC(Sc1ccccc1F)C(=O)Nc1ccc2c(c1)OCCO2 (stereo not given)	BRCA1 expr act 11.2µM

Screening results deposited in PubChem BioAssay by National Center for Advancing Translational Sciences (NCATS).
